About 79,000 compounds went through this panel and 15% of them were active in at least one assay; those are over-represented in the sample as a whole. A number with no mark means an inactive call. The source made the active and inactive calls. Cut-off read from the data, not from the text of the source: active = growth inhibition above about 70%; inactive = the rest.

A short description of this assay: NCI Yeast Anticancer Drug Screen. Data for the rad50 strain (AID 155).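 Note: 0% = growth of vehicle-only cultures of the same strain.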 The conditions noted are these: S. cerevisiae rad50 strain growth inhibition; at 11.0 µM; stronger effect = higher value. The essentials: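 Readout: growth inhibition relative to vehicle-treated cultures. Compound exposure was carried out in a genetically defined yeast strain deficient in DNA damage repair.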
In the case of `CCCc1cc(C(=O)OCC)cc(CCC)c1O`, the growth inhibition was 16%. The same measure for `CC(C)[N+]([O-])(CCCNc1c2ccccc2nc2cccc([N+](=O)[O-])c12)C(C)C`: 86% (active); for `COc1cc2c3c(cccc3c1)C(=O)N(CCN(C)C)C2=O`: 29%. The same measure for `NC(=O)NN=C(CS)CS`: 31%; for `Cc1ccc(NC(=O)/C(Cl)=C(\Cl)C(=O)O)cc1C`: 38%. The same measure for `CCN(CC)CC[n+]1ccc2c(C)c3[nH]c4ccc(O)cc4c3c(C)c2c1`: 72% (active); for `CC(CC(C)(C)[N+](C)(C)C)[N+](C)(C)C` (centres undefined): 2%. As for `COc1ccc(OC)c2cc3ccccc3cc12`, the growth inhibition was 10%. The same measure for `Nc1ncncc1C(C1=C(O)COC1=O)C1=C(O)COC1=O`: -2%; for `CSC1=NNC(SC)=NN1`: 15%; for `Cc1c(Cl)ccc2c1S(=O)(=O)c1cccc(Cl)c1-2`: -30%. For `[O-][n+]1c2ccc(O)cc2nc2ccc(Cl)cc21` the value was 51%; for `COc1ccc2ccc3ccccc3c2c1C=O`, 28%; for `Nc1ccc2c(c1)C(=O)c1cccc(N)c1C2=O`, 92% (active). Take `O=C(c1ccc(Cl)cc1Cl)C(Cl)Cl`: the growth inhibition is 13%. For `COc1cc(C(=O)/C=C/c2ccccc2O)ccc1O` the value was 98% (active); for `O=Cc1cccc2ccc3ccccc3c12`, 12%; for `O=C(Nc1ccc(Cl)cc1)OCC#CCCl`, -6%. The same measure for `Cn1ccnc1Oc1ccc(Cl)cc1`: 3%; for `c1ccc2c(c1)C(=NCCCN1CCCCCC1)c1cccn1-2`: -9%. As to `C/C(=N\O)C1CC2C=C(C#N)C1N(Cc1ccccc1)C2` (centres undefined), the growth inhibition is 0%.

Consider `O=[N+]([O-])C(=C(Sc1ccccc1)Sc1ccccc1)C(Cl)=C(Cl)Cl`, for which the growth inhibition is 23%. The same measure for `CCCCCCCCCC/C=C\C(=O)O`: -5%; for `COc1ccc(N=C2C(=O)Nc3ccc(Br)cc32)cc1`: -23%; for `COc1ccccc1C(=O)OCC1CCCN2CCCCC12` (centres undefined): 68%.

Turning to `CC(C)(Br)C(=O)/C=C/c1ccc(Cl)c(Cl)c1`, the growth inhibition is 1%. The same measure for `Nc1ccccc1CC(O)C(=O)O` (centres undefined): 27%. For `CC(=O)N/N=C/C(C)(C)C(C)(C)/C=N/NC(C)=O`, the growth inhibition was 16%. The same measure for `CN(C)c1nc2sc3c(c2c(=O)o1)CCCC3`: -13%. The same measure for `CC(C)OC(=O)Oc1ccccc1OC(=O)OC(C)C`: -2%. On to `Cc1ccc(N)c(S)c1`, for which the growth inhibition was -4%. For `O=C(O)c1ccccc1NC(=S)c1ccccc1` the value was -20%. The same measure for `COC(=O)c1ccc(NCC2=CC(=O)C=CC2=O)cc1O`: 75% (active).

As for `NC(N)=N/N=C\c1c2ccccc2cc2ccccc12`, the growth inhibition was -8%. As for `COC(=O)CSSCc1ccc([N+](=O)[O-])cc1`, the growth inhibition was 47%.

`CCS(=O)(=O)c1ccc(/C=C/C=N/NC(=S)NCC(C)C)cc1`: the growth inhibition is -4%.

On to `N#CC(C(=O)Nc1ccccc1)C1=C(Cl)C(=O)c2ccccc2C1=O` (centres undefined), for which the growth inhibition was 97% (active). With `C[C@H](CCC(=O)NN)[C@H]1CC[C@H]2[C@@H]3CC[C@@H]4C[C@H](O)CC[C@]4(C)[C@H]3CC[C@]12C`, the growth inhibition is 9%.

Regarding `CC[n+]1ccc2c(C)c3[nH]c4ccc(O)cc4c3c(C)c2c1`, the growth inhibition is 65%.
